Shown is part of a subset that was picked to be rich in hits.
Pf Dd2 inh: qHTS Primary assay for Inhibitors of Plasmodium falciparum Dd2 growth in vitro; P. falciparum Dd2 growth, SYBR Green, 72 h; Potency, µM (highest dose often 28.9 µM), without a hit: top-dose activity, negative = inhibition, usual class: inhibitors; hit rate 4.3% among 120,000; active means well fitted inhibition curve with a large enough effect;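 further: plate controls were DMSO vehicle for no effect and reference drug for full effect; nearly all actives have a fitted effect of over 65% in size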
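Readout: SYBR Green fluorescence, 485 nm excitation, 535 nm emission, after ~16 h lysis at 37C. Before that, Dd2-infected red cells (2.5% hematocrit) grew 72 h with compound, 29 uM top final concentration.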
Numbers without * were called inactive; i = inactive; [ ] = remark or other dose. Potency means the concentration at half of the fitted maximal effect.

SMILES	Pf Dd2 inh
N#Cc1nc(-c2ccc(COc3ccccc3)o2)oc1N1CCCCC1	59%[0.594 µM]
COc1ccc(OC2CN(Cc3ccc(NC(C)=O)cc3)C2)cc1	-3%
COc1cccc(CNCCSc2nnnn2C)c1OCc1ccc(Cl)cc1Cl	i
COCC(=O)NC[C@@H]1C=C(C)[C@H](Cc2nc3ccc(F)cc3[nH]2)C[C@H]1C(C)C	13µM*
Fc1ccc(-c2cnc([C@@H]3COCCN3Cc3cccnc3)[nH]2)cc1	i
COCC(=O)NC1(Cc2cc(-c3ccc(OC)cc3)on2)COC1	-3%[44.1 µM]
Cc1ccc(Cn2nnc(C(=O)Nc3ccc(F)c(F)c3)c2N)cc1	0.89µM*
CCN1CCC2(CCC1=O)CN(C(=O)CCCc1cccs1)CCN2C (stereo not drawn)	11%
Cc1ccc(CN2CCCC3(COc4ccccc4C(=O)N3)C2)cc1 (stereo not drawn)	13µM*
CCCn1ccc2sc(C)c(C(=O)NCCC3=CCCCC3)c2c1=O	i
Cc1c(CC(=O)NCC2CC2)c2c(n1Cc1ccccc1F)CCCC2=O	-8%
CCOc1cccc(-c2nc(C(=O)Nc3ccc(OC)cc3)cs2)c1	24%
Cc1noc([C@H]2CCN(Cc3scnc3C)C[C@H]2NC(=O)C2CC2)n1	31%[5.79 µM]
CC(C)N1C(=O)C2(CCCC2)C1C(=O)NCc1ccccn1 (stereo not drawn)	-13%
CC(=O)Nc1cccc(NC(=O)CSc2ccc(-c3sc(-c4ccccc4)nc3C)nn2)c1	8.9µM*
COc1ccc(NC(=O)O[C@@H]2C=C[C@H](c3c(C)nn(-c4ccc(C)c(Cl)c4)c3C)C2)cc1	i
COc1ccc(-c2cc(N3CCCC(NC(=O)c4cc(C)cc(C)c4)C3)n[nH]2)cc1 (stereo not drawn)	8.9µM*
O=C(Cc1ccccc1)N1CCC2(CNc3ccccc3[S+](=O)([O-])N2)C1 (stereo not drawn)	i
O=[S+]1([O-])NCC2(CCCN(Cc3ccc(F)cc3)C2)Nc2ccccc21 (stereo not drawn)	i
Cc1cccc(NC(=O)N2CCC(Cc3nc(-c4ccccc4)n[nH]3)CC2)c1	1.6µM*
CCC1CCCCN1CCCNC(=O)c1ccc2c(c1)sc1nc(-c3ccc(F)cc3)cn12 (stereo not drawn)	1µM*
CC[C@H]1CN(C(=O)N2CCOCC2)CC[C@H]1CC(=O)NCc1ccccc1	-14%[44.1 µM]
COc1ccc(NC(=O)c2sc3nc4c(cc3c2N)CN(Cc2ccccc2)CC4)cc1OC	i
O=C(O)CCn1ncc2cc(OCc3ccc(-c4cccc(CO)c4)cc3)ccc21	i
c1cc(N2CCOCC2)ncc1-c1noc([C@@H]2CCCN2)n1	i
SMILES	Pf Dd2 inh
Cc1ccc(N2CC(NC(=O)c3ccc(S(=O)(=O)N4CCOCC4)cc3)CC2=O)cc1 (stereo not drawn)	i
CNC(=O)[C@@H]1CN(C(=O)NCc2cccc(OC)c2)C[C@H]1c1n[nH]c(C)n1	2%
COc1ccc(CNC(=O)C2CCN(c3nnc(C)c4c(C)n(-c5ccc(C)cc5)nc34)CC2)cc1	7.9µM*
Cc1noc(-c2cn(C3CCN(C(=O)c4ccc(F)cc4)C3)nn2)n1 (stereo not drawn)	i
COc1ccc(CNC(=O)CCC(=O)N2CC3CCCN3c3ccccc32)c(OC)c1 (stereo not drawn)	-16%
CC(C)c1nc2c(c(-c3ccc(Cl)cc3)n1)CCN(C(=O)c1ccc(C(F)(F)F)cc1)CC2	10µM*
Cc1ccccc1Cn1c2ccccc2c2cnn(CC(=O)NC3CCCCCC3)c(=O)c21	12%
CCCc1cnc2c(c1SCC(=O)Nc1cccc(C)c1C)c(=O)n(C)c(=O)n2C	1%
COC1CCOC2(CCN(C(=O)c3cc(C)nn3C)CC2)C1 (stereo not drawn)	20%
c1cncc(-c2nc(CC3CCCNC3)no2)c1 (stereo not drawn)	i
Cc1nc(CN2CCN(C(=O)C(c3ccccc3F)N(C)C)CC2)cs1 (stereo not drawn)	-1%
O=C1CC(c2c(F)cccc2Cl)c2c(ccc3ccccc23)N1 (stereo not drawn)	i
O=C(c1ccc2c(c1)N(Cc1cccc(Cl)c1)C(=O)c1ccccc1S2=O)N1CCC(Cc2ccccc2)CC1 (stereo not drawn)	-25%
Cc1ccc(CNC(=O)N2CCC(Cn3c(C)cnc3C3CCOCC3)CC2)cc1	-24%
Cc1cccc(NC(=O)c2c(Br)sc3c2CCCC3)c1	i
C=CCNC(=O)CCc1c(C)nn(-c2ccc(F)cc2)c1Oc1ccccc1F	i
O=c1cc(-c2cccnc2)oc2c(NCc3ccc(F)cc3)nccc12	11µM*
CC(=O)N1CCC2(CC1)CN(C(=O)c1ccc(Cl)cc1)CCO2	4%
O=C(NC1CCCCC1)C1CN(C(=O)COc2ccc(F)cc2)CC12CCOCC2 (stereo not drawn)	-8%
CCOC(=O)c1ccc(Nc2nc3nonc3nc2Nc2cccc(C)c2C)cc1	1.1µM*
COCC(=O)NC[C@H]1O[C@@H](CC(=O)NCCN(C)C)[C@H](O)[C@@H]1O	22%[44.1 µM]
COCC(=O)N1CC[C@H](c2nc3ccc(C)cc3[nH]2)C1	5%[44.1 µM]
O=C(NCCCN1CCCCCC1)c1ccc(CC2CCN(C(=O)C3CC3)CC2)cc1	i
O=C(c1ccccc1OC(F)(F)F)N1CCC(c2n[nH]c(=O)n2-c2ccccc2)CC1	-5%
O=C(Cc1cccc(F)c1)NC1CCN(c2cc(-c3ccc(F)cc3)[nH]n2)C1 (stereo not drawn)	6.3µM*
SMILES	Pf Dd2 inh
COc1cccc(CN2CCCC(C(=O)NCc3ccncc3)CCNC(=O)CC2)c1 (stereo not drawn)	-5%
COc1ccc(CC(=O)NCc2ccc3c(c2)CCN3C(=O)c2ccccc2)cc1OC	16%
CC1=C[C@@H](CN2CCC(C(N)=O)CC2)[C@H](C(C)C)C[C@H]1Cc1nnc(-c2ccc(N(C)C)cc2)o1	3.5µM*
COc1ccc(OC)c(S(=O)(=O)N2CCC(n3cnnc3C)CC2)c1	-23%
COc1ccc(NC(=O)c2sc3nc4c(cc3c2N)CCCCCC4)c(OC)c1	-13%
CCOC(=O)C1CCN(C(=O)CC(c2ccc(Cl)cc2)c2cn(C)c3ccccc23)CC1 (stereo not drawn)	4µM*
O=C(c1ccccc1F)N1CCCC2(CNc3ccccc3[S+](=O)([O-])N2)C1 (stereo not drawn)	-19%
O=C(CCCc1ccccc1)N1CCC(C2CCNC2)CC1 (stereo not drawn)	-13%
COc1cccc(C(=O)NCCC2CCN(C(=O)Nc3ccc(C)cc3)CC2)c1	i
COc1ccc(CCN2C(=O)N(c3ccc(C)cc3)C(=O)C2CC(=O)Nc2ccc(F)cc2)cc1 (stereo not drawn)	-20%
CCOc1ccc(C(=O)N2CCC(c3nnc(Cn4cccn4)n3C)CC2)o1	-14%
